High-throughput results (PubChem)
DT40 TDP1 CPT = DT40-hTDP1 cell growth loss with CPT | chicken DT40 Tdp1-/-;hTDP1 cells + 20 nM CPT, ATP luminescence, 48 h | Potency, µM (series often up to 46.2 µM), without a hit: at the top dose activity change, negative = growth inhibition, actives largely listed as inhibitors | hit rate 12% among 420,000 | AID 686979; also: potency is read from the fitted curve at half-maximal effect; nearly all actives have a fitted effect of over 55% in size
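Chicken DT40 Tdp1-/- cells complemented with human TDP1, 400 cells/well, exposed to compounds plus 20 nM camptothecin for at least 48 h at 37 C; viability read as ATP content by CellTiter-Glo luminescence.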
DT40 TDP1 no CPT = qHTS for Inhibitors of human tyrosyl-DNA phosphodiesterase 1 (TDP1): qHTS in cells in absence of CPT; DT40 Tdp1-/- hTDP1 cells, no CPT, ATP luminescence, 48 h; Potency, µM (doses to about 46.2 µM), without a hit: at the top dose activity change, negative = growth inhibition, usual class: inhibitors; hit rate 15% among 420,000; also: potency is read from the fitted curve at half-maximal effect; nearly all actives have a fitted effect of over 55% in size
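Growth kinetics read by CellTiter-Glo luminescence after ≥48 hr at 37 °C. Cells: DT40 Tdp1-/- stably carrying human TDP1, 400 per well, compound exposure in the absence of CPT (DMSO vehicle).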
IL1B secr inh = inhibitors of inflammasome signaling (IL-1 beta secretion); hit rate 4.7% among 360,000; AID 743279; THP-1 LPS/ATP IL-1B secretion, AlphaLISA, 16 h; stronger effect = lower value; activity change, % at 57.5 µM; in the data active = activity change below about -50%; inconclusive = mostly about -30% to -49%
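THP-1 cells pretreated 1 hr with compounds (up to 57.5 uM final), then stimulated with LPS (250 ng/mL final) plus ATP (1.25 mM final); secreted IL-1B measured by AlphaLISA after 16 hr, decreased signal indicating inhibition.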
VP16 counter = counter-screen for ROR gamma inhibitors: Gal4-VP16 reporter; Potency, µM (series often up to 53.6 µM), inactives show at the highest dose activity, negative = inhibition, most hits filed as inhibitors; AID 2546; Drosophila S2 Gal4-VP16 UAS-luciferase, luminescence, 20 h; hit rate 3.5% among 310,000;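 also: Gal4-VP16 expression switched on by copper sulfate through the metallothionein promoter; potency is read from the fitted curve at half-maximal effect; nearly all actives have a fitted effect of over 50% in size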
LDHA block = blocks human lactate dehydrogenase A. purified LDHA, NADH/diaphorase-resazurin fluorescence; stronger effect = lower value. activity change, % (values are at about 110 or 230 µM). hit rate 0.15% among 480,000; in the data active = activity change below about -30%; inconclusive = mostly about -25% to -30%;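 also: plate controls were DMSO wells for no effect and wells without enzyme for full effect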
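Human LDH5 (2 nM) was incubated with 0.06 mM NADH and 0.2 mM pyruvate for 5 min at room temperature in Tris pH 7.4. Remaining NADH was coupled through diaphorase/resazurin, and resorufin fluorescence was read at 0 and 20 min.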
RORg inh = blocks mouse ROR gamma transcriptional activity; Potency, µM (series often up to 53.6 µM), for the others: at the highest dose activity change, negative = inhibition, most hits filed as inhibitors; P51450; AID 2551; Drosophila S2 Gal4-RORgamma UAS-luciferase reporter, 20 h; hit rate 5.4% among 310,000; also: potency is read from the fitted curve at half-maximal effect; nearly all actives have a fitted effect of over 60% in size
Target sequence (P51450 whole entry, looked up, the tested form may be a part): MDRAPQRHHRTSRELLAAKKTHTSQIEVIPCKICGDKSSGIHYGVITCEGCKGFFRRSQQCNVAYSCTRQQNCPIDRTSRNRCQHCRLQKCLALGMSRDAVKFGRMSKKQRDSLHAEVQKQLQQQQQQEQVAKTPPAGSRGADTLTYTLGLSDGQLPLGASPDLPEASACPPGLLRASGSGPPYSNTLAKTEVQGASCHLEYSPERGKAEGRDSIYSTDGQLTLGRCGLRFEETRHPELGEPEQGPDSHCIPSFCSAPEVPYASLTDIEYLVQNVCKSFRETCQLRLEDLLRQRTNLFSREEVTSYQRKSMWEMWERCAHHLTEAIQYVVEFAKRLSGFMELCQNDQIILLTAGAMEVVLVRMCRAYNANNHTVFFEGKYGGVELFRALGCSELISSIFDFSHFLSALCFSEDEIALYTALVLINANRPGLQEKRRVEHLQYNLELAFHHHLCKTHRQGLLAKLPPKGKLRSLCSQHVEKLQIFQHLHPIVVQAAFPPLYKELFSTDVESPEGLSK
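Drosophila S2 cells stably expressing Gal4-DBD/mouse RORγ fusion under metallothionein promoter plus UAS-luciferase; compound 1 h, then 700 uM CuSO4 induction for 20 h at ambient temperature; inhibition read as reduced luminescence.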
Active calls of the source: *; i = inactive; ? = inconclusive; nt = not tested or not shown; [ ] = remark or other dose. This is a sample that favours compounds with a hit; in the whole collection about 18% have one here. Unless noted, calls follow the shape of the dose curve; as a rule, active = well fitted curve in the direction sought with a large enough effect; inconclusive = small, poorly fitted or top-dose-only effect, or another doubt; inactive = no such curve, though single readings can be large; an effect the other way counts as inactive or inconclusive. Unless noted, % is scaled to controls: 0 for no effect and ±100 for the full control effect.

SMILES	DT40 TDP1 CPT	DT40 TDP1 no CPT	IL1B secr inh	VP16 counter	LDHA block	RORg inh
COc1cc2oc3cc(C#Cc4ccc(N)cc4)ccc3c(=O)c2cc1OC	16.4µM*	16.4µM*	-60.8*	nt	-12.3	nt
O=C(NC1CCS(=O)(=O)C1)/C(=C\c1ccco1)NC(=O)c1ccccc1 (stereo not drawn)	4.2%	-8.1%	-63.2*	-15.9%	4.9	1.7%
CCC(=O)N1N=C(c2ccc(F)cc2)CC1c1ccc2nccnc2c1 (stereo not drawn)	nt	nt	nt	nt	8.9	nt
CC(C)(C)CN1CCNC[C@H]1Cc1cccc2ccccc12	?	?	?	nt	0.3	nt
O=c1c2ccccc2nc(SCc2nc3ccccc3o2)n1C1CC1	nt	nt	nt	nt	0.0	nt
O=C(c1ccccc1)N(c1ccccc1)c1ccccc1O	14.6µM*	16.4µM*	20.4	nt	6.3	nt
CC(C)C(=O)N1CCN(C(=O)c2cc(C3CC3)nc3ccccc23)CC1	nt	nt	nt	nt	19.9	nt
Cc1ccc(NC(/C=C/N(C)C)=C/C(=O)C(F)(F)F)c(C)c1	16.4µM*	16.4µM*	6.8	1.2%	-1.1	13.7%
COc1ccc2c(c1)CCC1C2=NN(/C(C)=C\C(C)=O)C1c1ccc(F)cc1 (stereo not drawn)	18.4µM*	?	6.0	3.7%[10 µM]	10.3	?
N#Cc1cc2sc3nnc(-c4ccncc4)n3c2cc1C#N	?	10.3µM*	-83.3*	?	-7.9	-29.1%
CCc1noc(C)c1C(=O)Nc1sc(C)cc1C(=O)OC	nt	nt	nt	nt	-1.3	nt
Cc1ccc(NC(=O)Cc2ccsc2)cc1Cl	?	-28.6%	-8.1	8.9%	-1.8	17.5%
O=C1C=CC(=O)N1c1ccc(-c2nc3ccccc3o2)cc1	1.84µM*	1.64µM*	-21.8	nt	0.2	nt
N#Cc1ccc(-c2nc3ccc(Br)cn3c2Cc2ccccc2C(F)(F)F)cc1	?	?	7.1	nt	-0.3	nt
COc1cc2nc(SCc3ccc(F)cc3)n(Cc3cccs3)c(=N)c2cc1OC	-42.8%	-13.6%	-2.5	?	-1.6	-0.7%
COc1ccc(C(=O)COC(=O)c2cc(Cl)ccc2Cl)c(OC)c1	nt	nt	nt	nt	-1.0	nt
CCn1c(/C=C/c2ccc(O)cc2)nc2ccccc2c1=O	?	25.9µM*	-95.6*	-1.1%	-13.2	?
CN(C)c1ccc(C(=O)/C=C/c2cccnc2)cc1	?	?	-16.1	?	-7.0	?
COCCSc1ccc2c(c1)OCCCO2	nt	nt	nt	nt	2.5	nt
S=C(NCCc1ccccc1)Nc1ccc(N2CCCCC2)cc1	?	?	105.2	?	-5.6	7.94µM*
CCc1nnc(NC(=O)CCc2ncc(-c3ccccc3Cl)o2)s1	nt	nt	nt	nt	1.9	nt
O=C(O)c1cccnc1C(=O)N1CCc2c([nH]c3ccccc23)C1C(F)(F)F (stereo not drawn)	11.8%	1.0%	7.6	-0.2%	-7.1	-2.8%
CC1=NN(c2ccccc2)C(=O)/C1=C/C=C/c1ccccc1	-75.5%	2.59µM*	-129.3*	17.8µM*	1.9	?
Nc1nc(N)c(N=O)c(OCC2CCCCC2)n1	11.6µM*	7.31µM*	?	?	-11.0	?
COC(=O)/C(=C/c1cccnc1)NC(=O)c1ccccc1	7.2%	-4.6%	0.0	-2.5%	-12.2	?
COc1cccc(C(=O)NC2CC(C)(C)Cc3c2cnn3-c2cccc(F)c2)c1OC (stereo not drawn)	23.1µM*	18.4µM*	i	1.1%	-8.5	14.6%
Cn1cnc2c1c(=O)n(CC(=O)NCC1(c3ccccc3)CC1)c(=O)n2C	nt	nt	nt	nt	-7.7	nt
FC(F)(F)c1cnc(N2CCN(C(=S)NCc3ccccc3)CC2)c(Cl)c1	?	20.6µM*	-93.4*	-14.8%	-8.8	-10.2%
N#Cc1cn(CC(=O)Nc2cc(F)ccc2F)c2ccccc12	nt	nt	nt	nt	4.7	nt
